Hit rate of the full screen: of about 68,000 compounds, about 2,700 (4%) showed an effect of 50% or more. The full list was thinned out, with strong results kept by preference.

Consider 54 compounds from ChEMBL document CHEMBL4513216, “Probing the Open Global Health Chemical Diversity Library for Multistage-Active Starting Points for Next-Generation Antimalarials” (ACS Infect Dis, 2020).

For the assay, the system named is Plasmodium berghei. The assay can be described thus: Screen against P. berghei liver stage (PbLuc), transformed with Luciferase, at 2uM. The format is functional, HepG2. The following applies: tested at 2 uM.
In the case of `CC(C)NC(=O)Cn1cc(-c2ccccc2)cn1`, the INHIBITION stood at -42.92%.
For `COCC(=O)N1CCCCC1c1ccnc(Nc2cnccn2)n1` (centres undefined), the INHIBITION is 11.55%.
To `CSCCCNC(=O)C1CCC(=O)N(C2CCCC2)C1` (centres undefined) belongs 56.49%; to `COc1ccc(CC(=O)N2CCCC(Cn3cc(CN)nn3)C2)cc1` (centres undefined), 12.43%; to `CCC(CC)c1nnc(NC(=O)N2CCCC(NC(C)=O)C2)s1` (centres undefined), 56.49%.
Next, `COc1ccccc1-n1cc(C(=O)NCCCn2ccnn2)cn1`: 32.73%; `O=C(CN1CCc2cncnc2C1)N1CCc2sccc2C1`: -27.59%.
Next, `CN1CCc2[nH]cnc2C12CCN(C(=O)c1noc3c1CCCC3)CC2`: -15.03%.
On to `CCNC(=O)N(C)C(c1cccc(F)c1)c1ccccn1` (centres undefined), for which the INHIBITION worked out at 51.21%.
Turning to `CC(C)n1ccnc1CN1CCOC(CCc2ccccc2)C1` (centres undefined), the INHIBITION was found to be 50.32%.
With `Cc1cc(C2CCC2)nc(NCC(C)(C)N2CCCC2)n1`, the INHIBITION worked out at 7.85%.
Next, `Cc1cc(C)n(C2CN(Cc3noc(C4CC4)n3)C2)n1`: -14.28%.
To `Cc1cccc(Nc2cccc(C3CCCN(Cc4ncc[nH]4)C3)n2)n1` (centres undefined) belongs 7.02%; to `CN(C(=O)c1cccnc1)C1CCCN(CCc2ccccc2)C1` (centres undefined), 52.08%.
Next, `CN(CCc1cccs1)C(=O)Nc1ccc2c(c1)C(=O)N(C)CC2`: 5.28%; `O=C(O)c1ccccc1CN1CCCC(Cc2ccn[nH]2)C1` (centres undefined): 28.66%.
As to `Cc1c(C(=O)N[C@@H]2CC[C@@H](N3CCCC3)[C@@H]2O)[nH]c2ccc(F)cc12`, the INHIBITION was 30.96%.
To `Cc1ncsc1CN1C[C@@H]2CC[C@H]1CN(Cc1ccccc1)C2` belongs 15.68%; to `Cc1nc(C)n(CC2CCCN(Cc3cn4c(C)cccc4n3)C2)n1` (centres undefined), 60.64%.
To `Cc1cnc(C)c(Oc2ccc(CN3CCCC3)cc2Cl)n1` belongs -9.5%.
Next, `Cc1cccc(NC(=O)c2nn(C3CCS(=O)(=O)C3)c3c2CCCC3)n1` (centres undefined): 9.29%; `Cn1cc(N2CC3(COCCN(Cc4ccsc4)C3)OCC2=O)cn1` (centres undefined): -17.88%; `Cc1ccc(NC(=O)CNC(C)CN2CCCCC2)c(F)c1` (centres undefined): 64.35%.
`COCCOc1cccc(C(=O)N2CCCC(n3ccnc3C)C2)c1` (centres undefined): the INHIBITION is 27.55%.
Consider `CCN1C(=O)CCCC12CCCN(C(=O)c1occc1C)C2` (centres undefined), for which the INHIBITION is on record as 46.87%.
For `C[C@H]1C[C@H]2CN(S(=O)(=O)c3ccc(F)cc3)CC[C@H]2O1`, the INHIBITION was 47.42%.
Next, `CN(C)S(=O)(=O)N1CCO[C@H]2[C@H](Oc3cccnc3)CC[C@@H]21`: -16.75%; `Cc1nc(-c2ccoc2)n(CC(=O)N(C)CC(C)C)c1C`: 64.82%; `CCc1n[nH]c(C2CN(C(=O)c3ccc4c(c3)COC4)CCO2)n1` (centres undefined): -0.99%.
On to `Oc1cccc(-c2cc(CC3(N(CC4CC4)CC4CC4)COC3)no2)c1`, for which the INHIBITION was found to be -4.2%.
Regarding `CSc1ncccc1C(=O)NCCC(O)c1ccco1` (centres undefined), the INHIBITION is 14.45%.
Next, `CCn1c(SCC(=O)N2CCOCC2)nc2cc(C)[nH]c2c1=O`: 33.58%; `Cc1ccc(CN2CC[C@@H]3O[C@@H](C(=O)N4CCN(C)CC4)C[C@@H]32)cc1`: 41.55%.
Next, `CS(=O)(=O)NCCCn1ccc2ccccc21`: 24.23%; `CNC(=O)c1ccccc1NCc1ncnn1C`: 54.03%.
Consider `CC(C)NC(=O)c1nc(Cn2c(C(F)F)nc3ccccc32)no1`, for which the INHIBITION is recorded as 51.42%.
To `Cc1occc1C(=O)N1CCC2(CCN(Cc3nccs3)C2)CC1` belongs -6.15%.
Next, `COCC(=O)N1CC[C@H]2C[C@@H](c3nnc(C4CC4)o3)O[C@@H]2C1`: 6.55%.
With `CC(=O)N1CCC2(CC1)CN(C(=O)c1ccc3c(c1)OCCO3)C2`, the INHIBITION was 41.38%.
In the case of `Cc1nnc(N2CCC(CN(C)C(C)C)CC2)c(C#N)c1C`, the INHIBITION is given as 2.1%.
Next, `CN(Cc1noc(C2CC2)n1)C1CCCN(c2cccnn2)C1` (centres undefined): -13.24%.
To `CN1CCc2cc(C(=O)N(C)C)c(NCC3CC3)nc2CC1` belongs 23.97%.
`CCO[C@@H]1CO[C@@]2(CCCN(C(=O)c3ccc(OC)c(F)c3)C2)C1`: the INHIBITION is -8.46%.
Regarding `Cc1[nH]c2ccccc2c1-c1ccnc(NCCN2CCCCC2)n1`, the INHIBITION is recorded as -2.21%.
Next, `CN(CCCOc1ccc(F)cc1)S(=O)(=O)c1cnn(C)c1`: -6.65%; `CS(=O)(=O)Cc1nc(CN2CCc3ccccc3CC2)cs1`: 41.05%.
On to `Cn1cc(N2C(=O)CC[C@@H]3[C@H]2CCN3CCc2ccccc2)cn1`, for which the INHIBITION is -18.2%.
Next, `CNc1ncc(-c2csc(NC(=O)C[C@H]3COCCN3)n2)cn1`: 12.21%; `CNC(=O)c1sccc1S(=O)(=O)Nc1ccc(C)cc1`: 52.36%; `Cc1cnc(N2CC[C@@H]3O[C@@H](COCc4ccccn4)CC[C@@H]32)nc1`: -7.26%.
For the compound `COc1nn(C)cc1C(=O)NCC(OC)c1ccccc1C` (centres undefined), the INHIBITION came to 24.09%.
To `O=C(N[C@@H]1CC[C@@H](N2CCCC2)[C@@H]1O)c1cc2ccccc2[nH]1` belongs 51.88%; to `Cc1cnn(C2CCCN(C(=O)c3ccn(C)c(=O)c3)C2)c1` (centres undefined), 16.51%; to `Cn1ccnc1N1CCN(C(=O)Cc2ccc(Cl)cc2)CC1`, 29.05%.
